HepG2 tox – qHTS for Inhibitors of TGF-b: Cytotox Counterscreen; HepG2 CAGA-GFP viability, ATP luminescence, 18 h; Potency, µM (highest dose often 46.1 µM), inactives show at the highest dose activity change, negative = cytotoxicity, usual class: cytotoxic; hit rate 0.76% among 410,000
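HepG2 CAGA-GFP cells (1000/well, DMEM with 1% FBS) received compound, then TGF-beta at 500 pg/mL final, and were incubated 18 hours at 37 degrees C. Viability was read by CellTiter-Glo luminescence. Media-only wells were set as complete cell-killing and DMSO as no toxicity.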
TDP1 cell noCPT – qHTS for Inhibitors of human tyrosyl-DNA phosphodiesterase 1 (TDP1): qHTS in cells in absence of CPT; hit rate 15% among 420,000; DT40 Tdp1-/- hTDP1 cells, no CPT, ATP luminescence, 48 h; Potency, µM (doses to about 46.2 µM), without a hit: top-dose activity change, negative = growth inhibition, actives largely listed as inhibitors; also: % is scaled to controls: 0 for no effect and ±100 for the full control effect; nearly all actives have a fitted effect of over 55% in size
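Readout: luminescence from CellTiter-Glo after 30 min in the dark at RT. Cells: DT40 Tdp1-/- with stable hTDP1, 400/well. Exposure: compounds alone, ≥48 hr, 37 °C.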
TDP1 cell CPT – qHTS for Inhibitors of human tyrosyl-DNA phosphodiesterase 1 (TDP1): qHTS in cells in presence of CPT; chicken DT40 Tdp1-/-;hTDP1 cells + 20 nM CPT, ATP luminescence, 48 h; Potency, µM (titrated, usually from 46.2 µM), inactives show at the highest dose activity change, negative = growth inhibition, usual class: inhibitors; hit rate 12% among 420,000; AID 686979, 2013; also: % is scaled to controls: 0 for no effect and ±100 for the full control effect; nearly all actives have a fitted effect of over 55% in size
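Chicken DT40 Tdp1-/- cells stably complemented with human TDP1 were seeded at 400 cells/well in medium containing 20 nM camptothecin, exposed to pin-transferred compounds, and grown at 37 °C for at least 48 hr. Viability was read as ATP luminescence.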
HT1080NT lethal – qHTS for induction of synthetic lethality in tumor cells producing 2HG: qHTS for the HT-1080-NT fibrosarcoma cell line; Potency, µM (titrated, usually from 46.1 µM), without a hit: at the top dose activity, negative = less viability, most hits filed as cytotoxic; AID 686970, 2013; hit rate 1.6% among 360,000; HT-1080-NT fibrosarcoma viability, CellTiter-Glo ATP luminescence, 48 h;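 also: NT is the 2HG producing partner of a matched IDH1 knockdown line; 0% = DMSO-treated cells and -100% = media-only wells without cells; nearly all actives have a fitted effect of over 55% in size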
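Luminescent CellTiter-Glo readout after 48 hours of compound exposure at 37 degrees C defined viability of HT-1080-NT cells. Activity was normalized to DMSO wells and cell-free media wells; concentration-response curves were fitted and assigned curve classes.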
HT1080 IDH1KD tx – qHTS for induction of synthetic lethality in tumor cells producing 2HG: qHTS for the HT-1080-IDH1KD cell line. HT-1080 IDH1 knockdown viability, ATP luminescence, 48 h. Potency, µM (top dose mostly 46.1 µM), without a hit: at the highest dose activity, negative = toxicity, actives largely listed as cytotoxic. hit rate 2% among 360,000. AID 686971, 2013;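 also: 0% = DMSO wells and -100% = cell-free medium wells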
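Knockdown cells (IDH1KD HT-1080) received compounds 2 h after plating at 750 cells/well and were kept 48 h at 37 °C in 5% FBS RPMI. A CellTiter-Glo luminescence read gave % activity for curve fitting.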
TGFb SMAD3 inh – qHTS for Inhibitors of TGF-b; AID 588855, 2011; hit rate 1.2% among 410,000; HepG2 CAGA-GFP TGF-b/SMAD3 reporter, GFP fluorescence, 18 h; TGF-beta stimulated, 500 pg/mL final; Potency, µM (top dose mostly 46.1 µM), without a hit: at the highest dose activity, negative = inhibition, actives largely listed as inhibitors; also: % is scaled to controls: 0 for no effect and ±100 for the full control effect; nearly all actives have a fitted effect of over 65% in size
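Read-out: total well GFP (ex488/em500-530) summed from mean per-cell fluorescence. Cells: HEPG2 CAGA-GFP, 1% FBS DMEM, 18 h at 37 degrees C with 500 pg/mL final TGF-beta. Unstimulated wells served as the full-inhibition control; stimulated DMSO wells = 0%.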
* hit, by the source's call; u = inconclusive; x = no result given; [ ] = another dose, or the depositor's remark. A selection: hits, their analogues and other compounds. The true share with any hit is near 17%. Calls follow the shape of the dose curve; as a rule, active = well fitted curve in the direction sought with a large enough effect; inconclusive = small, poorly fitted or top-dose-only effect, or another doubt; inactive = no such curve, though single readings can be large; an effect the other way counts as inactive or inconclusive. Potency is read from the fitted curve at half-maximal effect.

SMILES	HepG2 tox	TDP1 cell noCPT	TDP1 cell CPT	HT1080NT lethal	HT1080 IDH1KD tx	TGFb SMAD3 inh
CCOC(=O)N=S(N)(=O)c1ccccc1 (configuration not stated)	-1%	-10%	-7%	8%	-1%	21%
O=C(CSc1nccn(-c2cccc(F)c2)c1=O)Nc1ccc(Cl)cc1F	-26%	-28%	-5%	-14%	-7%	0%
COc1ccc(C(=O)C2CCCN(C(=O)c3ccc(CSC)o3)C2)cc1F (configuration not stated)	3%	u	u	3%	10%	-16%
CSc1ccc(CNC(=O)CCn2ccc3cc(S(=O)(=O)N4CCC(C)CC4)ccc32)cc1	-12%	u	21µM*	x	x	0%
CCSc1nnc(NC(=O)C(C(F)(F)F)C(F)(F)F)s1	-11%	u	u	-12%	1%	0%
Cc1ccccc1NC(=O)N1CCCC(c2nc(-c3ccc(F)cc3)no2)C1 (configuration not stated)	-5%	-20%	u	-13%	-29%	-1%
O=C(N/N=C/C(Cl)=C/c1ccc([N+](=O)[O-])cc1)C(=O)Nc1ccccc1C(=O)O	4%	8.2µM*	5.2µM*	26%	0%	-3%
CCCCN=C1NN=C(c2ccc(C)c(C)c2)CS1	-21%	u	u	-12%	-17%	17%
Cc1c(C(=O)NCc2cccnc2)oc2ccc(S(=O)(=O)N3CCCCCC3)cc12	-16%	u	u	-17%	-12%	5%
COc1ccc2[nH]cc(CCNC(=O)/C=C/[C@H]3O[C@@H](n4cc(C)c(=O)[nH]c4=O)C[C@@H]3O)c2c1	-1%	9%	0%	16%	15%	-1%
CN(C)C(=O)c1cccc(-c2cnc3c(NC=O)cc(-c4cc(F)c(F)c(F)c4)cn23)c1	-8%	u	u	-1%	6%	-24%
CCOc1ccc2nc(N3CCCC(C(=O)NCCCN4C(C)CCCC4C)C3)sc2c1 (configuration not stated)	-30%	u	u	u	u	-3%
CCNc1c([N+](=O)[O-])c(=O)oc2ccccc12	4%	12%	17%	10%	13%	-4%
CCCCN1C(=O)C(O)(CC(=O)c2ccc(CC)cc2)c2cc(Br)ccc21 (configuration not stated)	-108%	18µM*	u	x	x	u
COc1cccc(/C=C/C(=O)c2ccc[nH]2)c1	-5%	u	u	-6%	-4%	7%
COc1cc(NC(=O)c2ccc(S(=O)(=O)N(C)c3ccccc3)cc2)cc(OC)c1	-16%	16µM*	u	13%	-12%	1%
CCc1c(C)nc(SCc2ccccn2)[nH]c1=O	2%	-8%	-3%	7%	6%	12%
COCCCNc1ccn2nc(-c3ccc(OCCN4CCOCC4)cc3)cc2n1	-11%	12µM*	u	15%	21%	9%
COC1=Nc2ccccc2/C=C\c2ccccc21	-6%	-15%	-11%	9%	8%	u
O=C(CC1CC1)Nc1ccc2c(c1)[C@H]1C[C@H](CC(=O)N3CCc4ccccc4C3)O[C@@H](CO)[C@H]1O2	45%	6%	-20%	2%	6%	0%
O=C(Cc1cccs1)Nc1cccc(C(=O)Nc2ccco2)c1	2%	u	-7%	u	11µM*	-9%
CC(C)C1C(=O)N(Cc2cn(CCC3OCCO3)nn2)CCS(=O)(=O)N1Cc1ccc(-c2ccncc2)cc1 (configuration not stated)	-24%	-28%	-27%	-4%	-1%	-2%
CCCCCn1c(N2CCC(Cc3ccccc3)CC2)nc2c1c(=O)[nH]c(=O)n2C	11µM*	u	7.3µM*	21µM*	u	u
COc1cccc2cc(/C(C)=N/Nc3nc(-c4cc(C)ccc4C)cs3)c(=O)oc12	4%	-11%	-3%	0%	0%	u
Cc1ccccc1NS(=O)(=O)c1ccc2[nH]cc(C(=O)N3CCCC3)c(=O)c2c1	14%	9%	-3%	x	x	0%
SMILES	HepG2 tox	TDP1 cell noCPT	TDP1 cell CPT	HT1080NT lethal	HT1080 IDH1KD tx	TGFb SMAD3 inh
Cc1c(CNCCCc2ccccc2)c(C(=O)O)c(C)n1Cc1ccccc1	-3%	2%	-20%	3%	-2%	1%
Cc1ccc(-c2nc3cc(C)c(Br)c(C)n3c2Cc2cccc(F)c2)cc1	-10%	10µM*	7.3µM*	u	u	-8%
CSCCC(NC(=O)c1ccco1)C(=O)Nc1ccncc1 (configuration not stated)	-1%	2%	3%	11%	3%	0%
COc1ccccc1NC(=O)/C(C#N)=C/C=C/c1ccco1	-4%	1.2µM*	1.3µM*	1.8µM*	1.4µM*	2%
Cc1ccc2cc(CCNC(=O)c3cccc([N+](=O)[O-])c3)c(=O)[nH]c2c1	3%	21µM*	21µM*	10%	0%	6%
CCC(C)NC(=O)Cn1cnc2sc(C)c(S(=O)(=O)N3CCN(c4ccccc4OC)CC3)c2c1=O (configuration not stated)	-4%	-29%	8%	1%	-3%	5%
O=C(CSC1=NC2(CCCCCC2)N=C1c1ccccc1)Nc1ccc2c(c1)OCCO2	-18%	u	u	u	u	-19%
O=C(Nc1nc2ccc(S(=O)(=O)N3CCOCC3)cc2s1)c1cccs1	6%	-25%	-7%	-8%	-12%	-1%
Cc1ccc(NC(=O)/C(C#N)=C/c2cc(C)n(-c3ccc(N4CCOCC4)c([N+](=O)[O-])c3)c2C)c(C)c1	-16%	8.2µM*	7.3µM*	5%	3%	-11%
c1ccc2c(c1)CCN(c1nc3ccccc3n3cnnc13)C2	-31%	u	23µM*	-19%	-4%	-19%
C[C@@]12C(=O)Nc3ccccc3C(=O)N1[C@H]1c3cc(Cl)ccc3OC[C@@H]1[C@@H]2c1ccccc1	-14%	u	u	u	18µM*	-15%
CC(=O)OC(/C(O)=C(\C#N)c1nc2ccccc2[nH]1)c1ccccc1 (configuration not stated)	-18%	18µM*	u	8.9µM*	u	-10%
COc1cc(C(=O)NCCOc2cc(C)cc(C)c2)cc(OC)c1OC	-17%	2.9µM*	4.1µM*	12µM*	7.3µM*	-18%

Screening data (PubChem BioAssay)
